# According to ChEMBL document CHEMBL1961873, “Compounds: GSK PKIS; Assays: Nanosyn kinase panel” (2012):
# Columns and labels:
# [1] = target: T1, Inhibitor of nuclear factor kappa-B kinase subunit epsilon (Homo sapiens) (UniProt Q14164); conditions: at 1 µM;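 further: reported values are averaged percent inhibition figures against human IKKε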
# T1 sequence (whole entry): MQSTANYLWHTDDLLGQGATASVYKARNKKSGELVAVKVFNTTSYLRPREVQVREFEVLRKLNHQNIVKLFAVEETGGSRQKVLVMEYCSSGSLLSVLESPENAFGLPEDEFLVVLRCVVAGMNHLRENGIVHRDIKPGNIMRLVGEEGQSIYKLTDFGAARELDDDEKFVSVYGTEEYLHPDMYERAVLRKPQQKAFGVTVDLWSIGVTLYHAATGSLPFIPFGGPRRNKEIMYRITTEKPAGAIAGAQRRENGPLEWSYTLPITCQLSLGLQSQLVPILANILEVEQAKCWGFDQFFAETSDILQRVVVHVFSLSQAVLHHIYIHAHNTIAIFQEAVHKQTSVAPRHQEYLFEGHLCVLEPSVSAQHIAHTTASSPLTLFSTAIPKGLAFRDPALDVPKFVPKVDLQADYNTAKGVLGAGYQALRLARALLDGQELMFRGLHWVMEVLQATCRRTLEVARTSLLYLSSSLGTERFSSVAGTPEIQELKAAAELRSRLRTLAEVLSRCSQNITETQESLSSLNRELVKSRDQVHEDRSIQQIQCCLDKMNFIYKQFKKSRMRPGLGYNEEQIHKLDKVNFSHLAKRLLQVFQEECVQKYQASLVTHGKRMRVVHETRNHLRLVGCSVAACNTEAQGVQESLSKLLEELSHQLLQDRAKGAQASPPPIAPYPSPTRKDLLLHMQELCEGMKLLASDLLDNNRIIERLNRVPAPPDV
# [2] = target: T2, Serine/threonine-protein kinase Nek1 (Homo sapiens) (UniProt Q96PY6); conditions: at 0.1 µM
# T2 sequence (whole entry): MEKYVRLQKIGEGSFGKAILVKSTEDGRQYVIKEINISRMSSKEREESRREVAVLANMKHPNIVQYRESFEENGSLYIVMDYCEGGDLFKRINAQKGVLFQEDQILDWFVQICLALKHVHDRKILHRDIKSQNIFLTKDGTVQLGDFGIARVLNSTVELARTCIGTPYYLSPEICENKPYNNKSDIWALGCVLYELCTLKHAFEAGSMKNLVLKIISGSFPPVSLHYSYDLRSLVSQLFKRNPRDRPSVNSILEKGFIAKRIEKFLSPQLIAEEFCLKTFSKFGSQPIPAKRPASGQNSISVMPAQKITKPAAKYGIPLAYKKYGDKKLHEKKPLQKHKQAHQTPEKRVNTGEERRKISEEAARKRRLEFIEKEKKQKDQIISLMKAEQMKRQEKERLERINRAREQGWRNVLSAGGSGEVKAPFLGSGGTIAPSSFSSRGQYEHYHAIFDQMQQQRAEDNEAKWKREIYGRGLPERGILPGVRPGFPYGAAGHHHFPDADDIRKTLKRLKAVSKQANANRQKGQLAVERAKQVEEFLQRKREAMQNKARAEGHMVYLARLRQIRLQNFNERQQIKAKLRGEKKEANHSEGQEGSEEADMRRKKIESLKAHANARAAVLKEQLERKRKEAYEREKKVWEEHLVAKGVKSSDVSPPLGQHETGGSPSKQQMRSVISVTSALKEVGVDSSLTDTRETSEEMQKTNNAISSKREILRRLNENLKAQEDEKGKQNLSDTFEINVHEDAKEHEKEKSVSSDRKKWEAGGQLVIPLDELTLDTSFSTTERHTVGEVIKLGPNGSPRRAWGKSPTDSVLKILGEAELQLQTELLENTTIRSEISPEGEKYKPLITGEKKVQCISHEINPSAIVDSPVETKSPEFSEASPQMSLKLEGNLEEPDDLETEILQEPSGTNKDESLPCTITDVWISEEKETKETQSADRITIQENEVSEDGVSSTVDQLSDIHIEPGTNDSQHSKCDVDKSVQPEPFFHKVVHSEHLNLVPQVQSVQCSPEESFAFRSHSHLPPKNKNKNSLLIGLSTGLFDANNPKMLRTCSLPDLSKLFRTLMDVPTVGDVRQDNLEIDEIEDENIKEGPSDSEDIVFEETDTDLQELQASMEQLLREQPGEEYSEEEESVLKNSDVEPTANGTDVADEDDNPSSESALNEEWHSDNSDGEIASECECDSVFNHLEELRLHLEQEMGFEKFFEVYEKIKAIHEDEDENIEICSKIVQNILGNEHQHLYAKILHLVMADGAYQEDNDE
# [3] = target: T2, Serine/threonine-protein kinase Nek1 (Homo sapiens); conditions: at 1 µM
# [4] = target: T3, Serine/threonine-protein kinase Nek2 (Homo sapiens) (UniProt P51955); conditions: at 0.1 µM
# T3 sequence (whole entry): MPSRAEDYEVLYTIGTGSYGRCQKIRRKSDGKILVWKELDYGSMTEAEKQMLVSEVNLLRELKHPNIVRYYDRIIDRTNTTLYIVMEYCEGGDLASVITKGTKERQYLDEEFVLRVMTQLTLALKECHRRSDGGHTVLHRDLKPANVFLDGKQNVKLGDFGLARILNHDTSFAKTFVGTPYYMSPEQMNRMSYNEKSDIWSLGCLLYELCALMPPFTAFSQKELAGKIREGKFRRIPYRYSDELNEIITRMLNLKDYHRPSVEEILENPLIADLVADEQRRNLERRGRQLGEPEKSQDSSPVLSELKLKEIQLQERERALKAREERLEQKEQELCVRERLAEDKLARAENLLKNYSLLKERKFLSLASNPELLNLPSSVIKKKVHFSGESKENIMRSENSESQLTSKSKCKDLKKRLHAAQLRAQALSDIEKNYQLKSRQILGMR
# [5] = target: T3, Serine/threonine-protein kinase Nek2 (Homo sapiens); conditions: at 1 µM
# [6] = target: Serine/threonine-protein kinase Nek6 (Homo sapiens) (UniProt Q9HC98); conditions: at 0.1 µM
# Sequence of Serine/threonine-protein kinase Nek6 (Homo sapiens) (Q9HC98 whole entry): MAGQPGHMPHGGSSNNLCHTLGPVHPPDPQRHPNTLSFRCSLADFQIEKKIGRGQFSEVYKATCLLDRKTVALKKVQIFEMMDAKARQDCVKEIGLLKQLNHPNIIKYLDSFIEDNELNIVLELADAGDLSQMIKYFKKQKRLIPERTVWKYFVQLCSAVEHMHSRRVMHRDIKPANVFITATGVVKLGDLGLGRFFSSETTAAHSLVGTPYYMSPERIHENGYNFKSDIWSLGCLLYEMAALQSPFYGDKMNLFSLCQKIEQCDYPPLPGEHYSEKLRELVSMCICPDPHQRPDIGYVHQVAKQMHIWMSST
# [7] = target: Serine/threonine-protein kinase Nek6 (Homo sapiens) (UniProt Q9HC98); conditions: at 1 µM
# [8] = target: Serine/threonine-protein kinase Nek7 (Homo sapiens) (UniProt Q8TDX7); conditions: at 0.1 µM
# Sequence of Serine/threonine-protein kinase Nek7 (Homo sapiens) (Q8TDX7 whole entry, looked up): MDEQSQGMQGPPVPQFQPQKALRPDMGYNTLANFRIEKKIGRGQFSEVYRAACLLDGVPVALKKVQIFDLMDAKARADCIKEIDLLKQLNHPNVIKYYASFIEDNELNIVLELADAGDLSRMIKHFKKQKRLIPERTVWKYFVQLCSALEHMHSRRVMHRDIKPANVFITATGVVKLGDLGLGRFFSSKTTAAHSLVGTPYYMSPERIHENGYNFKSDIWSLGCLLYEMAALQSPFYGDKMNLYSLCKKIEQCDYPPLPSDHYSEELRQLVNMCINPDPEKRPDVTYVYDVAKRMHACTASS
# [9] = target: Serine/threonine-protein kinase Nek7 (Homo sapiens) (UniProt Q8TDX7); conditions: at 1 µM
# [10] = target: T4, Serine/threonine-protein kinase Nek9 (Homo sapiens) (UniProt Q8TD19); conditions: at 0.1 µM;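 further: reported value is the mean percent inhibition of NEK9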
# T4 sequence (whole entry): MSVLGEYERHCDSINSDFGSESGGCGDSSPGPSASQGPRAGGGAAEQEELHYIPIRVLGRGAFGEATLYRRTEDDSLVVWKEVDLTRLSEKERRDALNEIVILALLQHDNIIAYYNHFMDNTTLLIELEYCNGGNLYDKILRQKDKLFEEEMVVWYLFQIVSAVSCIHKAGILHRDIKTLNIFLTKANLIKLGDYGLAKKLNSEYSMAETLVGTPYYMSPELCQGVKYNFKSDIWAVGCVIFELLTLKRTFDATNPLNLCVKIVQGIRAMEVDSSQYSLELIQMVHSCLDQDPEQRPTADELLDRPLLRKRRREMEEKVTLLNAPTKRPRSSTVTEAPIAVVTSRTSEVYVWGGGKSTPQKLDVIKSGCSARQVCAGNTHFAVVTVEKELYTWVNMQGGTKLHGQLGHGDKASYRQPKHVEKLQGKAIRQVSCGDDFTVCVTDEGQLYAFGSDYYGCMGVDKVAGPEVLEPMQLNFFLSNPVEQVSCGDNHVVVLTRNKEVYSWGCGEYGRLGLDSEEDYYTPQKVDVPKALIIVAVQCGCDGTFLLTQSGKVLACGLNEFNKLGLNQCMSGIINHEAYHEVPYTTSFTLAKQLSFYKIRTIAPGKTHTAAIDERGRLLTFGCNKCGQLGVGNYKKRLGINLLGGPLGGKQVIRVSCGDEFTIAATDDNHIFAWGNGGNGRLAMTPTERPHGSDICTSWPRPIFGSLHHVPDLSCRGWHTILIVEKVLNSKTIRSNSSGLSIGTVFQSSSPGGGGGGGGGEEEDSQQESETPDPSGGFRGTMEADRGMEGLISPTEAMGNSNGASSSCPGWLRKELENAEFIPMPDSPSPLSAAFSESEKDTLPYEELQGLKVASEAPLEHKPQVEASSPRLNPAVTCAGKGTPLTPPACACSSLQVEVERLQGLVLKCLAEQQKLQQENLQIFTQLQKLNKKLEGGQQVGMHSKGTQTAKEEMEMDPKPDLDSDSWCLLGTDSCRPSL
structure (smiles),measurement,setting,value
CCn1c(-c2nonc2N)nc2c(C#CC(C)(C)O)nc(OC[C@@H](N)c3ccccc3)cc21,inhibition,[1],34.9%
same,inhibition,[2],0.04%
same,inhibition,[3],3.08%
same,inhibition,[4],-1.09%
same,inhibition,[5],1.53%
same,inhibition,[6],-0.14%
same,inhibition,[7],3.35%
same,inhibition,[8],0.12%
same,inhibition,[9],-0.33%
same,inhibition,[10],-3.59%
